Results: PubChem BioAssay (NCATS)
Records with an inconclusive call do not appear. Where a call stands in place of a potency, no number is given. Activity calls are given as the source filed them. The call rests on the fitted dose curve; in most records, active means well fitted curve in the direction sought with a large enough effect; inconclusive means small, poorly fitted or top-dose-only effect, or another doubt; inactive means no such curve, though single readings can be large; an effect the other way counts as inactive or inconclusive.

What was measured:
[1] = S16 Schwann cell viability assay (CellTiter-Glo assay) (AID 624031); settings: S16 rat Schwann cells viability, 24 h; series mostly up to 57.5 µM; further: nearly all actives have a fitted effect of over 70% in size
How it was run: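 Concentration-effect curves come from CellTiter-Glo luminescence of S16 rat Schwann cells after 24 h compound exposure. Each reading was normalized to DMSO wells (0%) and wells without cells, and curves were ranked by r2 and response magnitude.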

[2] = test system: AA1029; test: qHTS profiling for inhibitors of Plasmodium falciparum proliferation (AID 504749); further: nearly all actives have a fitted effect of over 60% in size; settings: P. falciparum in erythrocytes, SYBR Green DNA, 72 h; series mostly up to 28.7 µM
How it was run: (§1)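 SYBR Green fluorescence of parasite DNA, read after lysis and overnight dark incubation, measured growth over 72 h in erythrocyte culture at 0.3% parasitemia and 2.5% hematocrit. Data normalised to DMSO and 0.29 uM artemisinin, with plate-drift correction.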

[3] = test system: AS120; test: as above; settings: P. falciparum in erythrocytes, SYBR Green DNA, 72 h; series mostly up to 28.7 µM
How it was run: as §1

[4] = test system: ATS95; test: as above; settings: P. falciparum in erythrocytes, SYBR Green DNA, 72 h; series mostly up to 28.7 µM
How it was run: as §1

[5] = test system: CP194; test: as above; settings: P. falciparum in erythrocytes, SYBR Green DNA, 72 h; series mostly up to 28.7 µM
How it was run: as §1

[6] = test system: CP247; test: as above; settings: P. falciparum in erythrocytes, SYBR Green DNA, 72 h; series mostly up to 28.7 µM
How it was run: as §1

[7] = test system: CP266; test: as above; settings: P. falciparum in erythrocytes, SYBR Green DNA, 72 h; series mostly up to 28.7 µM
How it was run: as §1

[8] = test system: CP297; test: as above; settings: P. falciparum in erythrocytes, SYBR Green DNA, 72 h; series mostly up to 28.7 µM
How it was run: as §1

[9] = test system: DFO2036; test: as above; settings: P. falciparum in erythrocytes, SYBR Green DNA, 72 h; series mostly up to 28.7 µM
How it was run: as §1

[10] = test system: DIV14; test: as above; settings: P. falciparum in erythrocytes, SYBR Green DNA, 72 h; series mostly up to 28.7 µM
How it was run: as §1

[11] = test system: Dd2; test: as above; settings: P. falciparum in erythrocytes, SYBR Green DNA, 72 h; series mostly up to 28.7 µM
How it was run: as §1

[12] = test system: GB4; test: as above; settings: P. falciparum in erythrocytes, SYBR Green DNA, 72 h; series mostly up to 28.7 µM
How it was run: as §1

[13] = test system: ICS; test: as above; settings: P. falciparum in erythrocytes, SYBR Green DNA, 72 h; series mostly up to 28.7 µM
How it was run: as §1

[14] = test system: P93_24; test: as above; settings: P. falciparum in erythrocytes, SYBR Green DNA, 72 h; series mostly up to 28.7 µM
How it was run: as §1

[15] = test system: P94_40; test: as above; settings: P. falciparum in erythrocytes, SYBR Green DNA, 72 h; series mostly up to 28.7 µM
How it was run: as §1

[16] = test system: PAD; test: as above; settings: P. falciparum in erythrocytes, SYBR Green DNA, 72 h; series mostly up to 28.7 µM
How it was run: as §1

[17] = test system: PC15; test: as above; settings: P. falciparum in erythrocytes, SYBR Green DNA, 72 h; series mostly up to 28.7 µM
How it was run: as §1

[18] = test system: SC27B; test: as above; settings: P. falciparum in erythrocytes, SYBR Green DNA, 72 h; series mostly up to 28.7 µM
How it was run: as §1

[19] = test system: TAB165; test: as above; settings: P. falciparum in erythrocytes, SYBR Green DNA, 72 h; series mostly up to 28.7 µM
How it was run: as §1

[20] = test system: CP260; test: as above; settings: P. falciparum in erythrocytes, SYBR Green DNA, 72 h; series mostly up to 28.7 µM
How it was run: as §1
Potency means the concentration at half of the fitted maximal effect.

Row | Structure (SMILES) | Potency [1] | Potency [2] | Potency [3] | Potency [4] | Potency [5] | Potency [6] | Potency [7] | Potency [8] | Potency [9] | Potency [10] | Potency [11] | Potency [12] | Potency [13] | Potency [14] | Potency [15] | Potency [16] | Potency [17] | Potency [18] | Potency [19] | Potency [20]
1 | C=C1CC2C(CC[C@]3(C)C(=O)CCC23)[C@]2(C)C=CC(=O)C=C12 (some centres undefined) | inactive | inactive | inactive | inactive | inactive | inactive | inactive | inactive | inactive | inactive | inactive | inactive | inactive | inactive | inactive | inactive | inactive | inactive | inactive | –
2 | C[C@@H](N)[C@@H](O)c1ccc(O)c(O)c1 | 28.7 µM (active) | inactive | inactive | inactive | inactive | inactive | inactive | inactive | inactive | inactive | inactive | inactive | inactive | inactive | inactive | inactive | inactive | inactive | inactive | inactive
3 | O=C1CC2OCC=C3CN4CC[C@]56c7ccccc7N1C5C2[C@H]3C[C@H]46 (some centres undefined) | inactive | 10 µM (active) | – | – | – | inactive | – | – | – | – | 11.2 µM (active) | – | inactive | – | – | – | inactive | – | – | 11.2 µM (active)
4 | Cc1ccc2c(c1)[C@@H]1CN(C)CC[C@H]1N2 | inactive | inactive | inactive | inactive | inactive | inactive | – | inactive | inactive | inactive | inactive | – | inactive | inactive | inactive | inactive | inactive | inactive | inactive | inactive
5 | CC(C)=CC1C(C(=O)OCc2coc(Cc3ccccc3)c2)C1(C)C (centres undefined) | inactive | inactive | – | inactive | inactive | inactive | inactive | inactive | inactive | inactive | inactive | inactive | – | inactive | inactive | inactive | inactive | – | – | inactive
6 | CC(=O)Oc1ccc2c3c1OC1[C@@H](OC(C)=O)C=C[C@H]4[C@H](C2)N(C)CC[C@]314 (some centres undefined) | inactive | inactive | inactive | inactive | inactive | inactive | inactive | inactive | inactive | inactive | inactive | inactive | inactive | inactive | inactive | inactive | inactive | inactive | inactive | inactive
7 | CC(Cc1ccccc1)N(C)C (centres undefined) | inactive | inactive | inactive | inactive | inactive | inactive | inactive | inactive | inactive | inactive | inactive | – | inactive | inactive | inactive | inactive | inactive | inactive | inactive | inactive
8 | C#C[C@]1(O)CC[C@H]2[C@@H]3CCC4=CC(=O)CCC4(C)[C@H]3CCC21C (some centres undefined) | inactive | inactive | inactive | inactive | inactive | – | inactive | – | inactive | inactive | inactive | inactive | inactive | inactive | inactive | inactive | inactive | inactive | inactive | inactive
9 | C=CC[C@]1(O)CCC2C3CCC4=CCCCC4C3CCC21C (some centres undefined) | – | inactive | inactive | – | inactive | inactive | – | inactive | inactive | – | – | inactive | – | inactive | – | inactive | – | inactive | inactive | inactive
10 | CC(=O)O[C@H]1C[C@H](O[C@H]2[C@@H](O)CC(O[C@H]3[C@@H](O)C[C@H](O[C@H]4CC[C@@]5(C)[C@H](CC[C@@H]6[C@@H]5CC[C@]5(C)[C@@H](C7=CC(=O)OC7)CC[C@]65O)C4)O[C@@H]3C)O[C@@H]2C)O[C@H](C)[C@H]1O[C@@H]1O[C@H](CO)[C@@H](O)[C@H](O)[C@H]1O (some centres undefined) | inactive | inactive | inactive | inactive | inactive | inactive | inactive | inactive | inactive | – | inactive | inactive | inactive | inactive | inactive | inactive | – | inactive | inactive | inactive
11 | Nc1nc(O)c(-c2ccccc2)o1 | – | inactive | inactive | inactive | inactive | inactive | – | inactive | inactive | inactive | inactive | inactive | inactive | inactive | inactive | inactive | inactive | inactive | inactive | inactive
12 | CC(CO)NC(=O)C1C=C2c3cccc4[nH]cc(c34)CC2N(C)C1 (centres undefined) | inactive | inactive | inactive | inactive | inactive | inactive | inactive | inactive | inactive | – | inactive | inactive | inactive | inactive | inactive | inactive | inactive | inactive | inactive | inactive
13 | CC(=O)[C@H]1CC[C@H]2C3CC[C@H]4C[C@H](O)CC[C@]4(C)C3CC[C@]12C (some centres undefined) | inactive | inactive | inactive | inactive | inactive | inactive | inactive | inactive | inactive | inactive | inactive | inactive | inactive | inactive | inactive | inactive | inactive | inactive | inactive | –
14 | COC(C(=O)C(O)C(C)O)C1Cc2cc3cc(OC4CC(OC5CC(O)C(OC)C(C)O5)C(OC(C)=O)C(C)O4)c(C)c(O)c3c(O)c2C(=O)C1OC1CC(OC2CC(OC3CC(C)(O)C(OC(C)=O)C(C)O3)C(O)C(C)O2)C(O)C(C)O1 (centres undefined) | inactive | 0.794 µM (active) | 0.794 µM (active) | 0.708 µM (active) | 6.75 µM (active) | 1.78 µM (active) | – | 4.26 µM (active) | 1 µM (active) | 2.39 µM (active) | 0.178 µM (active) | 2.13 µM (active) | 0.112 µM (active) | 0.794 µM (active) | 0.708 µM (active) | 0.891 µM (active) | 2.24 µM (active) | 1 µM (active) | 0.794 µM (active) | 0.126 µM (active)
15 | CC1CC[C@@]2(NC1)OC1CC3C4CC[C@@H]5CC(O)CC[C@@]5(C)C4CC[C@]3(C)C1C2C (some centres undefined) | inactive | inactive | – | inactive | inactive | – | inactive | inactive | inactive | – | – | – | 10 µM (active) | – | – | – | inactive | – | – | –
16 | C#CCN1CC(=O)N(COC(=O)[C@@H]2[C@@H](C=C(C)C)C2(C)C)C1=O | inactive | inactive | inactive | inactive | inactive | inactive | – | – | inactive | inactive | inactive | inactive | inactive | inactive | inactive | inactive | inactive | inactive | inactive | inactive
17 | CCCCCCC(=O)O[C@H]1CC[C@H]2[C@@H]3CCC4CC(=O)C=C(C)[C@]4(C)[C@H]3CC[C@]12C (some centres undefined) | inactive | inactive | inactive | inactive | inactive | inactive | inactive | inactive | inactive | inactive | – | inactive | 10 µM (active) | inactive | inactive | inactive | – | inactive | inactive | –
18 | CCN(CC)C(=O)N[C@@H]1C=C2c3cccc4[nH]cc(c34)C[C@H]2N(C)C1 | – | – | 12.6 µM (active) | – | – | – | inactive | – | inactive | 13.5 µM (active) | 14.1 µM (active) | 8.49 µM (active) | 8.91 µM (active) | 7.94 µM (active) | 8.91 µM (active) | – | – | – | 12.6 µM (active) | –
19 | O=[N+]([O-])OC1CO[C@H]2C(O[N+](=O)[O-])COC12 (some centres undefined) | inactive | inactive | inactive | inactive | inactive | inactive | inactive | inactive | inactive | inactive | inactive | inactive | inactive | inactive | inactive | inactive | inactive | inactive | inactive | inactive
20 | CCC/C=C/C=C/C(=O)OC1/C(=C/C(=O)OC)CC2CC(C(C)O)OC(=O)CC(O)CC3CC(OC(C)=O)C(C)(C)C(O)(CC4C/C(=C/C(=O)OC)CC(/C=C\C(C)(C)C1(O)O2)O4)O3 (centres undefined) | inactive | 1.78 µM (active) | 1 µM (active) | 2.51 µM (active) | – | 2.82 µM (active) | – | 1.69 µM (active) | 1.26 µM (active) | 1.07 µM (active) | 2.24 µM (active) | 1.51 µM (active) | 0.562 µM (active) | 2.24 µM (active) | 2.24 µM (active) | 1.78 µM (active) | 2.24 µM (active) | 2.51 µM (active) | 1.41 µM (active) | 2.82 µM (active)
21 | CN(C)[C@@H](Cc1ccccc1)c1ccccc1 | inactive | – | inactive | inactive | inactive | 10 µM (active) | inactive | – | inactive | – | 10 µM (active) | – | inactive | – | inactive | inactive | inactive | inactive | inactive | inactive
22 | CC(C)CCC(=O)OC1CCC2C3CCC4=CC(=O)CC[C@]4(C)C3CC[C@]12C (some centres undefined) | – | – | – | – | inactive | – | inactive | inactive | – | inactive | – | inactive | 7.94 µM (active) | – | – | – | – | – | – | 11.2 µM (active)
23 | CN(C)C1C(=O)C(C(N)=O)C(=O)C2(O)C(=O)C3C(=O)c4c(O)cccc4C(C)(O)C3C(O)C12 (centres undefined) | inactive | – | inactive | – | inactive | – | – | inactive | – | – | 3.55 µM (active) | – | 2.82 µM (active) | – | – | – | inactive | inactive | – | –
